Compound activity from PubChem.
The sample as a whole holds a higher share of hits than the screen did.
Dicer inh: inhibitors of Dicer pre-microRNA processing, primary screen, biochemical, cat-ELCCA, chemiluminescence; Endoribonuclease Dicer (Homo sapiens), Q9UPY3; cat-ELCCA pre-miR-21 Dicer processing; hits give high values; z-score at 25 µM; actives 6% (n = 47,000); in the data active = z-score above about 3, passing the limit was not always enough;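 note: plate controls were vehicle for no effect and no enzyme for full effect; higher signal means more uncleaved substrate so more Dicer inhibition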
Target sequence (Q9UPY3 whole entry, looked up): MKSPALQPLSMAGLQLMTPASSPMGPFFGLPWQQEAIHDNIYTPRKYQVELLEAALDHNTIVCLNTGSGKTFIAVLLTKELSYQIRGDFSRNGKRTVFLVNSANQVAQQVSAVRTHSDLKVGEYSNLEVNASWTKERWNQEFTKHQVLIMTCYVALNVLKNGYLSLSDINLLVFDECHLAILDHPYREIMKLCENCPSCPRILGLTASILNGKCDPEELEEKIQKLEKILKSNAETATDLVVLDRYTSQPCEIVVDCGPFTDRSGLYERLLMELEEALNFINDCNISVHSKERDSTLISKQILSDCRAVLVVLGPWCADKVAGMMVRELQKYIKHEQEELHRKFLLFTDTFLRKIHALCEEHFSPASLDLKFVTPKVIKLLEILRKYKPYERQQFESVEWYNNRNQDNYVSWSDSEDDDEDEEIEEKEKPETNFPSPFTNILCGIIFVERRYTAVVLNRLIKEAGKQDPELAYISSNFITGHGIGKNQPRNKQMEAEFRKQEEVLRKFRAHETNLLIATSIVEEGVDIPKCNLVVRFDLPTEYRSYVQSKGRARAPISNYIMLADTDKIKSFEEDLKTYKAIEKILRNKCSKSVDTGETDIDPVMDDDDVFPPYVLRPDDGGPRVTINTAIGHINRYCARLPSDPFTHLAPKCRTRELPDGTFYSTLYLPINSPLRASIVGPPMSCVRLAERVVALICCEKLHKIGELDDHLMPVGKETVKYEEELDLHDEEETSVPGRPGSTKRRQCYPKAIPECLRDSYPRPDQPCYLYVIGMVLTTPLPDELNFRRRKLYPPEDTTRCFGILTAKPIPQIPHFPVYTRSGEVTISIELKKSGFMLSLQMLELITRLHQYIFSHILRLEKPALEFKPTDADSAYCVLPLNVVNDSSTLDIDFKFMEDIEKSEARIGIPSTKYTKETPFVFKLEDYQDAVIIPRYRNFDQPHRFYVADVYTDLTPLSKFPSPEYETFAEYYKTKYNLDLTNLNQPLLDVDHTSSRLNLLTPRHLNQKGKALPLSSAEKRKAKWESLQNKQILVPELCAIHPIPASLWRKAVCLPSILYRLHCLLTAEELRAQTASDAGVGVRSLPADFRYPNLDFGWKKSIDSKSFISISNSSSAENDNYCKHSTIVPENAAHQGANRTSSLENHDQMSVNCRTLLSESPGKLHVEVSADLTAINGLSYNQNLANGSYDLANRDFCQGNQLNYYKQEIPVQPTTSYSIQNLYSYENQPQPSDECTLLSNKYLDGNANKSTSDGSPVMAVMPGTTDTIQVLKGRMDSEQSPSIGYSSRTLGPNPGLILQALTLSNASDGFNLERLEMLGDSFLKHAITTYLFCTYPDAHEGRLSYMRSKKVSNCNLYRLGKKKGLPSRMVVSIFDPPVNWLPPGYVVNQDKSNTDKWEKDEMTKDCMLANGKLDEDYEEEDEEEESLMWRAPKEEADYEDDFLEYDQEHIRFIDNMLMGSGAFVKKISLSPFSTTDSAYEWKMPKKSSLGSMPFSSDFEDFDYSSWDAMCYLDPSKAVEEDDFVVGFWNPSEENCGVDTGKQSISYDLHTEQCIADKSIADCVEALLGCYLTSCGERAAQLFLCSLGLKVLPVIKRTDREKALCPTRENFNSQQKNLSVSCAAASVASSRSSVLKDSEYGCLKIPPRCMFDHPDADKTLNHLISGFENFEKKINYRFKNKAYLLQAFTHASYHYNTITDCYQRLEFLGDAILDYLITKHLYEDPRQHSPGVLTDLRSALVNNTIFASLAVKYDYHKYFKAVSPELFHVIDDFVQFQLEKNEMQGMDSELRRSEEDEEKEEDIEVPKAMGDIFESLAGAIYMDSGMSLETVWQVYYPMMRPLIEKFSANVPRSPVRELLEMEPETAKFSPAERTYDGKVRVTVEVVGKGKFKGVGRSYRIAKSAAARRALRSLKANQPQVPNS
An asterisk follows results filed as active.

SMILES	Dicer inh
CCSCCOC(=O)C1=C(C)NC2=C(C(=O)CC(c3ccccc3)C2)C1c1cccc(F)c1 (centres undefined)	3.7*
CCOC(=O)c1cc(-c2ccccc2)sc1NC(=O)CN1CCN(c2ccccc2)CC1	-1.8
O=C(CCC(C(=O)O)N1C(=O)c2ccccc2C1=O)Nc1ccc2c(c1)COCO2 (centres undefined)	-1.8
O=C(Nc1csnc1-c1c(Cl)cccc1Cl)NN1CCOCC1	-0.81
O=C(Oc1ccc2occ([N+](=O)[O-])c2c1)c1ccc(C(F)(F)F)cc1	4.7*
CC1CCN(C(=O)CN2C(=O)C(=O)c3ccccc32)CC1	1.5
COC(=O)c1cn(CCOc2ccc(F)cc2)c2ccccc12	2.2
CCCCc1cc(C)c2nc(-c3ccc(OC)c(OC)c3)cc(C(=O)O)c2c1	-6.4
COc1ccc(NC(=O)C2=Cc3cccc(OC)c3OC2)cc1	3.8*
CC(C)(C)c1cc(OS(=O)(=O)c2ccc(Cl)cc2)c(C(C)(C)C)cc1OS(=O)(=O)c1ccc(Cl)cc1	-1.9
CC1(C)CC(=O)C2=C(C1)OC1CCCCC21 (centres undefined)	3.4*
O=C(Cn1nc(-c2ccccc2)c2ccccc2c1=O)c1ccc(F)cc1	-0.83
O=C(Cn1cnc2c(cnn2-c2ccccc2)c1=O)c1ccc(Cl)cc1	-0.65
Nc1ccc2oc(-c3cccc(-c4nc5cc(N)ccc5o4)n3)nc2c1	-4.8
CC(C)COC(=O)c1ccc2c(c1)C1C=CCC1C(c1ccc(F)cc1)N2 (centres undefined)	0.97
N#Cc1c[nH]c2ccc(NC(=O)c3cccs3)cc12	0.05
Cc1ncc(S(=O)(=O)C(C)(C)C)c(N)n1	-0.51
CCC(=O)Oc1ccc2nc(-c3ccc(C)c(C)c3)oc(=O)c2c1	-2.7
O=[N+]([O-])c1c(NC2CC2)ncnc1NC1CC1	1.1
O=C(O)CC(Sc1nc2sc3c(c2c(=O)[nH]1)CCCC3)C(=O)O (centres undefined)	-0.14
Cc1ccc(N2C(=O)C3ON(c4ccccc4)C(c4ccccc4O)C3C2=O)cc1 (centres undefined)	0.87
Cc1ccc(Nc2n[nH]c(=S)s2)cc1	2.9
Cc1[nH]n2c(=O)cc(CSc3nnnn3-c3ccccc3)nc2c1-c1ccc(Cl)cc1	0.05
C#CCN1C(=O)C(O)(CC(=O)c2ccc(C)cc2)c2cc(Br)ccc21 (centres undefined)	1.2
COc1ccc(O)c(C2=NN3C(C2)c2ccccc2OC3c2ccc(O)c(OC)c2)c1 (centres undefined)	2.6
SMILES	Dicer inh
CC(c1ccccc1)n1c(SCC(=O)c2ccc(F)cc2)n[nH]c1=O (centres undefined)	0.42
c1ccc(-c2nnc3c4cnn(-c5ccccc5)c4ncn23)cc1	3.1*
Cc1nn(-c2ccccc2)nc1-c1n[nH]c(=S)n1-c1cccc(Cl)c1C	-1.5
Cc1ccc(C)c(Nc2n[nH]c(=S)s2)c1	4.6*
CC12CCC(C(=O)N(Cc3ccccc3)Cc3ccccc3)(C(Br)C1=O)C2(C)C (centres undefined)	0.33
Cn1c(=O)c2c(ncn2CC(=O)N2CCOCC2)n(C)c1=O	1.4
Nc1nc(-c2ccccc2)cc(=O)[nH]1	0.66
O=C(Nc1cccc2nsnc12)c1cccs1	-0.16
CN(C)/C=C/C(=O)c1ccc(Cl)cc1	-0.38
Cc1nnc(SCc2nc(-c3ccc(Cl)cc3)no2)n1-c1ccccc1	0.62
CCOC(=O)c1c(C)n(C)c2ccc(OCC(O)CN3CCOCC3)cc12 (centres undefined)	1.9
ON=C1c2cc(Br)ccc2-c2ccc(Br)cc21	-0.61
CCCc1ccc(Oc2ccc(NC(=O)C3CC3C(=O)O)cn2)c(OC)c1 (centres undefined)	-0.32
CCSc1nc(N2CCCC2)c2c(c1C#N)CC(C)(C)OC2	1.9
COc1nc(-c2ccc(Cl)cc2)ccc1-c1noc(COc2ccccc2)n1	1.5
Cn1c(=O)n(CC(=O)O)c(=O)c2c1nc1n2CCCN1c1cccc(Cl)c1	1.5
COc1ccc(S(=O)(=O)NCc2ccncc2)cc1Br	-1.6
CCOC(=O)c1sc(N2C(=O)C(O)=C(C(=O)c3ccco3)C2c2ccc(C(C)(C)C)cc2)nc1C (centres undefined)	0.63
CCOC(=O)Nc1ccc2c(c1)N(C(=O)NC)c1ccccc1CC2	3.5*
Cn1nccc1NC(=O)c1ccccc1Cl	-0.77
Cc1ccc2oc(=O)n(CCC#N)c2c1	-0.44
COc1cc(C2C(C(=O)OC3CCCCC3)=C(C)NC3=C2C(=O)CC(C)(C)C3)ccc1O (centres undefined)	0.6
O=S1(=O)CC(c2ccccc2)CS(=O)(=O)C1CCN1CCOCC1 (centres undefined)	-1.4
O=c1c(Cl)c(N2CCCCC2)cnn1-c1ccccc1	-1.1
CCOc1ccc(-c2n[nH]c(C)c2-c2ccccc2)c(O)c1	5.1*
SMILES	Dicer inh
Fc1ccc(/C=N/Nc2nnc3c(n2)[nH]c2ccccc23)cc1	-0.21
N#C/C(=C\c1ccccc1Sc1ccc(Cl)cc1)S(=O)(=O)c1ccc(Cl)cc1	-1.6
O=C1c2oc3ccccc3c(=O)c2C(c2cccc(Cl)c2)N1c1ccccn1 (centres undefined)	0.31
CCOC(=O)c1c(N/N=C\c2ccccc2Cl)n[nH]c1C	0.78
CCOC1c2ccccc2NC(c2ccccc2)C1(C)C (centres undefined)	-0.08
Cc1cc(C)n(C(=O)CSc2nc(-c3ccccc3)cc(C(F)(F)F)c2C#N)n1	1.4
CCOC(=O)c1sc(N2C(=O)c3oc4ccccc4c(=O)c3C2c2cccc(Cl)c2)nc1C (centres undefined)	-0.31
Cc1ccc2oc(C(=O)O)cc(=O)c2c1	2.5
COc1cccc(/C=C/N2CCCC2)c1[N+](=O)[O-]	-0.21
NC(=O)CSc1nnnn1-c1ccccc1	4.9*
CCCOC(=O)C1=C(C)NC2=C(C(=O)CC(C)(C)C2)C1c1ccc(O)cc1 (centres undefined)	3.8*
O=C(Nc1ccc(F)cc1F)C(=S)NCc1cccs1	-0.05
Cc1cccn2cc(CSc3cccc4cccnc34)nc12	-1.1
Cc1cccc(CN2CCN(Cc3c[nH]c4ccccc34)CC2)c1	1.7
CCn1c[n+](CC(O)COc2ccc(F)cc2)c2cc(C)c(C)cc21 (centres undefined)	1.5
COc1ccc(N=C2C(=O)Nc3ccc(Br)cc32)cc1	-3.6
CCCCN1C(=O)C2(/C(=C(/O)c3ccc(C)cc3)C(=O)C(=O)N2CCCN(C)C)c2ccccc21 (centres undefined)	1.8
CCOC(=O)C(=O)Nc1sc2c(c1C(=O)OCC)CC(C)(C)OC2	4.8*
Cc1cccc(N2C(=O)C3C4C=CC(C4)C3C2=O)n1 (centres undefined)	-0.23
O=C(O)C1CCN(c2ncnc3scc(-c4ccccc4)c23)CC1	-1.3
Nc1c(C(=O)N/N=C/c2ccc(Cl)cc2)oc2nc(-c3ccccc3)cc(-c3ccccc3)c12	-1.5
C=CCNC(=O)Cc1coc2ccc3ccccc3c12	-1.5
N#CC1=C2N=C(N)c3ccccc3N2C2=C(C(=O)CCC2)C1c1ccc(F)cc1 (centres undefined)	0.21
CCN(CC)c1ccc(Nc2nc(-c3ccccn3)cs2)cc1	2.3
CCOc1ccc2nc(Nc3nc(O)cc(=O)[nH]3)nc(C)c2c1	2.8
SMILES	Dicer inh
O=C1CCOc2cc3c(cc21)C(=O)CCO3	3.6*
COC(=O)CC1=NN(c2nc3ccccc3[nH]2)C(=O)C1	5.3*
O=C(CCn1nnc(-c2cccc(Cl)c2Cl)n1)N/N=C/c1ccccc1Cl	3.2*
O=C(CC1(O)C(=O)N(Cc2ccccc2)c2ccc(Br)cc21)c1cccnc1 (centres undefined)	2.6
CCCn1c(NCc2cc(Cl)ccc2O)nc2ccccc21	1.7
O=C(COc1cc(C(F)(F)F)nc2ccccc12)Nc1ccc2c(c1)OCO2	0.55
